Screening data deposited in PubChem by National Center for Advancing Translational Sciences (NCATS).
The list is not random: actives were taken first. Their share in the collection is about 11%.
IMPase Li cell: qHTS Assay for Identifying the Cell-Membrane Permeable IMPase Inhibitors: Potentiation with Lithium | CHO-M1 cells, IP1 TR-FRET (IP-One), carbachol + lithium | AID 1457, 2008 | 210,000 tested, 0.35% active | Potency, µM (top dose mostly 59.4 µM), usual class: inhibitors;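 also: IP1 builds up when IMPase is blocked and the TR-FRET signal falls; nearly all actives have a fitted effect of over 50% in size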
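CHO cells stably expressing M1 receptor (2000/well, cultured 16–30 h) treated 30 min at 37C with compound plus low lithium. Cytosolic IP1 by TR-FRET (665/620 ratio and 620 channel) after 10 min lysis; AC50 by Hill fit.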
ALOX12 inhib: qHTS Assay for Inhibitors of 12-hLO (12-human lipoxygenase) | Polyunsaturated fatty acid lipoxygenase ALOX12 (Homo sapiens), P18054 | purified 12-hLO, xylenol orange hydroperoxide absorbance | 150,000 tested, 0.12% active | Potency, µM (highest dose often 57.1 µM), most hits filed as inhibitors; also: nearly all actives have a fitted effect of over 55% in size
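Xylenol orange chromogenic assay: hydroperoxide from 12hLO oxidises Fe(II), giving red-shifted Fe(III)-XO absorbance. Conditions: 150 nM enzyme, 40 uM arachidonic acid, 25 mM Hepes pH 7.0, 0.01% Triton X-100, 30 min, room temperature.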
ALDH1A1 block: qHTS Assay for Inhibitors of Aldehyde Dehydrogenase 1 (ALDH1A1). 220,000 tested, 7.3% active. Potency, µM (top dose mostly 75.3 µM), usual class: inhibitors. Purified ALDH1A1, NADH fluorescence, propionaldehyde substrate. Aldehyde dehydrogenase 1A1 (Homo sapiens), P00352; active = well fitted inhibition curve with a large enough effect, not every such curve was filed as active; inconclusive = small, poorly fitted or top-dose-only effect, or another doubt; inactive = no such curve, though single readings can be large or run the other way
Target sequence (P00352 whole entry, looked up): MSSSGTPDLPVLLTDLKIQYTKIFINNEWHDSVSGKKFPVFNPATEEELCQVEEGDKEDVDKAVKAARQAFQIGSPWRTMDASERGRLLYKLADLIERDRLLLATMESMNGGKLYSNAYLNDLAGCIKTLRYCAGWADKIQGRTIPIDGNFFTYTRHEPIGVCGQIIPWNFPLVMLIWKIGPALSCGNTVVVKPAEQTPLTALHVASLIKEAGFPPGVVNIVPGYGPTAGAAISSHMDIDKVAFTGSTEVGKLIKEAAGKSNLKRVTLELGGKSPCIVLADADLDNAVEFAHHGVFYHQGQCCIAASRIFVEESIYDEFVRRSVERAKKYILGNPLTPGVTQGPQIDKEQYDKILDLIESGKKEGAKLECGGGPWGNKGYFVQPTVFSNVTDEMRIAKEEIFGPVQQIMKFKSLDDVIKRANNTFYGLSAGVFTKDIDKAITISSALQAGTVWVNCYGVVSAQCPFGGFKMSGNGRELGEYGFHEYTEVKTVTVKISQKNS
PNC inhibitor: High Content Assay for Compounds that inhibit the Assembly of the Perinucleolar Compartment. PC3M PTB-GFP, PNC prevalence imaging, 16 h; hits give low values. activity change (PNC), negative = inhibition, % at 10 µM. 140,000 tested, 3.1% active;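 active = readout at or below -70, meaning at least 70% loss of cells showing the perinucleolar compartment, a nuclear body marking cancer cells; inconclusive = readout between -30 and a set limit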
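Read-out is percentage of cells bearing a perinucleolar compartment, from automated 20x imaging of fixed, Hoechst-stained PC3M PTB-GFP cells. Cells were seeded 4 h, then exposed 16 h to compound (23 nl of library stock) in duplicate plates.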
HPGD inh: qHTS Assay for Inhibitors of HPGD (15-Hydroxyprostaglandin Dehydrogenase) | purified HPGD, NADH fluorescence kinetic, PGE2 substrate | Potency, µM, hits mostly inhibitors | 150,000 tested, 4.3% active | AID 894, 2007; active = well fitted inhibition curve with a large enough effect, not every such curve was filed as active; inconclusive = small, poorly fitted or top-dose-only effect, or another doubt; inactive = no such curve, though single readings can be large or run the other way
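20 nM HPGD preincubated 15 min at room temperature with compound in 50 mM Tris-HCl pH 8, 0.01% Tween 20. Started with 1 mM NAD+ and 30 uM prostaglandin E2; NADH fluorescence (360/450 nm) read 5 times over 30-s intervals, last minus first.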
IMPase inh: qHTS Assay for Identifying the Cell-Membrane Permeable IMPase Inhibitors; CHO-M1 cells, IP1 accumulation, HTRF TR-FRET ratio; inhibition (IP1 accumulation), % at 46.1 µM; 120,000 tested, under 10 active; AID 901, 2007; active = well fitted curve in the direction sought with a large enough effect in the signal ratio, not every such curve was filed as active; inconclusive = small, poorly fitted or top-dose-only effect, or a change in a side signal; inactive = no such curve, though single readings can be large or run the other way; the % refers to the signal ratio;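 also: cells stimulated with carbachol in lithium chloride buffer; higher means more IMPase inhibition seen as more IP1 and lower FRET ratio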
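CHO-M1 cells (CHO stably expressing M1 receptor), compound up to 46 uM final, stimulated with carbachol (50 uM as added) in buffer with 50mM LiCl, pH 7.4, 30 min at 37C. Cytosolic IP1 read by TR-FRET; AC50 from Hill fits.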
Hits are given with their value; - = inactive; ? = inconclusive; . = no result shown; [ ] = another dose, or the depositor's remark. Unless noted, calls follow the shape of the dose curve; as a rule, active = well fitted curve in the direction sought with a large enough effect; inconclusive = small, poorly fitted or top-dose-only effect, or another doubt; inactive = no such curve, though single readings can be large; an effect the other way counts as inactive or inconclusive.

SMILES	IMPase Li cell	ALOX12 inhib	ALDH1A1 block	PNC inhibitor	HPGD inh	IMPase inh
COc1ccc(N=CC2=C(O)CC(C)(C)CC2=O)cc1	-	-	7.9µM	-	-	-
Cc1nc(NC2CCCCC2)c2nc(-c3ccccc3)n(CCN3CCCCC3)c2n1	-	-	?	.	?	.
O=C(O)c1cccc(CSc2nnc(-c3ccco3)o2)c1	-	-	-	-	-	-
COC(=O)C1=C(C(=O)OC)[C@@H]2Nc3ccccc3[C@@]23C[C@@H](C(=O)OC)N(S(=O)(=O)c2ccc(C)cc2)C3=N1	-	-[11.4 µM]	-[13.5 µM]	.	-	.
COc1ccc(S(=O)(=O)N2CCC(C(=O)N3CCCCCC3)CC2)cc1	-	-	?	-	16µM	-
COC(=O)C1=C(C)NC(=O)/C1=C\c1cc(C)n(-c2c(C)cccc2C)c1C	-	-	18µM	-	-	-
CCCCn1nnnc1SCC(=O)Nc1ccc(N(C)C)cc1	-	-	25µM	-	-	-
COC(=O)c1ccc(C(/C=C/[C@@H](C)C(=O)NCCN2CCCC2)NC(=O)OCc2ccccc2)cc1 (stereo partly drawn)	-	-	-	.	-	.
NNS(=O)(=O)c1cc(C(=O)O)cc(C(=O)O)c1	-	-[11.4 µM]	-[13.5 µM]	.	-	.
CN(C)c1ccc(C=C2C(=O)OC(C)(C(C)(C)C)OC2=O)cc1 (stereo not drawn)	?	-	0.398µM	-	10µM	-
Cc1ccc(-c2cc(C(F)(F)F)n3ncc(C(=O)N4CCCc5ccccc54)c3n2)cc1	-	-	-	-100	-	-
O=c1c2ccccc2nc2n1CC/C2=C\c1ccccc1[N+](=O)[O-]	-	-	-	-	-	-
COc1ccc2c(c1)O[C@@H](c1ccc3c(c1)OCO3)[C@H](OC(=O)Nc1ccc(C)c(Br)c1)C2=O	-	.	-	.	-	.
Cc1ccc(/C=C2/NC(=O)N(Cc3ccc(Br)cc3)C2=O)o1	-	-	13µM	-	?	.
Cc1ccc(C(=O)COC(=O)c2cnccn2)cc1	-	-	-	-102.2	-	-
CC(=O)c1sc(N2CCOCC2)nc1-c1ccccc1	-	.	-	.	.	.
COc1ccc(/C=C2\C(=O)ON=C2c2cccc([N+](=O)[O-])c2)cc1	-	.	18µM	.	.	.
COc1ccc(CCNC(=O)c2c(-c3ccccc3)noc2C)cc1OC	-	-	-	?	-	-
C[N+](C)(N)CCC[N+](C)(C)N	-	-[11.4 µM]	-[13.5 µM]	.	-	.
COC(=O)C(N)CS (stereo not drawn)	-	-	?	.	25µM	.
COc1ccc(S(=O)(=O)N2CCC(C(=O)N3CCCC3)CC2)cc1	-	-	-	-	-	-
CCOc1ccc(S(=O)(=O)N(CC(=O)NCCc2ccc(OC)cc2)c2ccccc2)cc1	.	.	.	.	.	-
CC(C)Sc1nc2sc(-c3ccccc3)cc2c(=O)n1N	-	-	-	-106.0	-	-
CC(=O)Nc1ccc(C)cc1	-	-	-	.	-	.
Cc1cc(-c2nc(C)c(C(=O)NN)s2)no1	.	.	10µM	.	.	.
SMILES	IMPase Li cell	ALOX12 inhib	ALDH1A1 block	PNC inhibitor	HPGD inh	IMPase inh
CCc1ccc(NC(=O)C2CC(=O)Nc3ncnn32)cc1 (stereo not drawn)	-	-	25.1µM	-	-	.
O=c1cc(CSc2nnc(-c3cccs3)n2Cc2ccccc2)nc2sc3ccccc3n12	-	-	7.9µM	-	-	-
COc1ccc(COC(=O)N/C=C/c2ccco2)cc1	-	.	28µM	.	.	.
COc1ccc(-n2c(=O)c(-c3ccc(F)c(F)c3)nc3cncnc32)cc1	-	.	-	.	.	.
CCOc1ccccc1NC(=O)CN(c1cc(C)cc(C)c1)S(=O)(=O)c1c(C)noc1C	-	-	?	-	-	-
Cc1ccc(S(=O)(=O)CCC(=O)O)cc1C	-	-	8.91µM	-	-	-
COC(=O)c1[nH]c2ccc(F)cc2c1NC(=O)CCN1CC(C)OC(C)C1 (stereo not drawn)	-	-	?	-89	?	-
CC(C)(C)N=C1NN=C(c2cc3ccccc3o2)CS1	.	-	22µM	-	.	-
